Data reported in PMC4336329 (PLoS ONE, 2015).
The whole screen tested about 310,000 compounds, of which about 14,000 (4.5%) showed an effect of 50% or more. The effect is printed as a negative number. For the sample, strong results were picked, then their nearest neighbours and some compounds at random. Where a SMILES comes first, the peptide text is derived from it. The star is where a group is joined. Boc = CC(C)(C)OC(=O)*

What follows are compounds tested against human ether-à-go-go-related gene (hERG) potassium channel (human, UniProt Q12809) (assay: primary screen, population patch clamp on CHO cells stably expressing hERG; higher = less effect of the substance).
Chain of human ether-à-go-go-related gene (hERG) potassium channel (Q12809 whole entry, looked up): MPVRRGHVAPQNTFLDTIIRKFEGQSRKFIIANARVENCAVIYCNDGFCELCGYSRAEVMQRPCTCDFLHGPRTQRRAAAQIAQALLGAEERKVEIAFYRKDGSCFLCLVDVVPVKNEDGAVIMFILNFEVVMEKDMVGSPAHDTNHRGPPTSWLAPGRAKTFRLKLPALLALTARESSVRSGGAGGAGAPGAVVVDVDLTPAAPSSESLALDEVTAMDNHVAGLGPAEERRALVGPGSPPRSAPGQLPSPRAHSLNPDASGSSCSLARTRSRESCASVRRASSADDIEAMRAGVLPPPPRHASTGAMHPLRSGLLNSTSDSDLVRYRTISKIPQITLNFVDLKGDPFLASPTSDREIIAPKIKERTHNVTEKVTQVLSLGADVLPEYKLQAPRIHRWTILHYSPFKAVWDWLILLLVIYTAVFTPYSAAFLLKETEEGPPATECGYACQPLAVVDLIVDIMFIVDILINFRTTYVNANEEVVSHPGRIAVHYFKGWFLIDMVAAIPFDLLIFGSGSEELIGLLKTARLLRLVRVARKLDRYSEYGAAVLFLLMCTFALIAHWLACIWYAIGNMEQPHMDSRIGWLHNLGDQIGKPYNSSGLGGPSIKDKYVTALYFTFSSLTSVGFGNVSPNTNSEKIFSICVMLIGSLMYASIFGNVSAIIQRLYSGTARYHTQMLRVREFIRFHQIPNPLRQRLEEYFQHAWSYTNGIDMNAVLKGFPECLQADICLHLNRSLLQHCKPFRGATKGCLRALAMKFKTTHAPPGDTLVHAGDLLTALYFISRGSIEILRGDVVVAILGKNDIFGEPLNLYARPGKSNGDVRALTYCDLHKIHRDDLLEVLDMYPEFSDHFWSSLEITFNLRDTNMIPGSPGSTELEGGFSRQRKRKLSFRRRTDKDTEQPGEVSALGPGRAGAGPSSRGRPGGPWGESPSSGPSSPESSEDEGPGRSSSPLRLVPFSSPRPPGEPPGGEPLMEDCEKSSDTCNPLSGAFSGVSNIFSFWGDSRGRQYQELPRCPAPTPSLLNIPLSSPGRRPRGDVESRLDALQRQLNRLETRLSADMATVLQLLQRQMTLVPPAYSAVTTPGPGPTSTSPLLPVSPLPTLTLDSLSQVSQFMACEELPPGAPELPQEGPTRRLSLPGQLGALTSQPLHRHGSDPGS
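Note: peak tail current of the secondary pulse compared with the same well before compound.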

Structure (SMILES)	hERG current change (%, negative = inhibition) at 10uM [%]
CCOC(=O)N1CCc2c(sc3nc(SC(C)C)n(N)c(=O)c23)C1	-20.9
Cc1nc(NC(=O)/C=C/c2ccccc2)sc1C(=O)Nc1ccccc1Cl	13.3
COC(=O)C(Cc1ccccc1)NC(=O)C(CC(C)C)NC(=O)OC(C)(C)C (stereo not drawn) (Boc-Leu-Phe-OMe; configuration not given here)	10.7
CC(C)[NH+]1CCC2(CC1)C(C#N)=C(N)NC([S-])=C2C#N	-4.59
CCN(CC)CCN(C(=O)c1ccc2c(c1)OCCO2)c1nc2cc(C)cc(C)c2s1.Cl	-69.9
CCOc1ccc(Cl)cc1S(=O)(=O)NC1CCCC1	-3.26
CCSc1nnc(NC(=O)c2cccnc2Cl)s1	16.3
CC(=O)c1cccc(CN2CCC(C(=O)Nc3ccc(-c4cccc(C)c4)cc3)CC2)c1	2.59
NC1=Nc2cccc3cccc1c23	21.3
CCOC(=O)c1c(C)n(-c2ccc(F)cc2)c2ccc(O)cc12	16.4
CCc1ccc(NC2=NC(C(=O)NC3CCCCC3)CC(=O)N2)cc1 (stereo not shown)	14.9
Cc1ccc(S(=O)(=O)Cc2ccc(C(=O)N3CCCCCC3)o2)cc1	-15.4
COc1ccc(N2CCN(C(=O)COC(=O)CCOc3cc(C)ccc3C)CC2)cc1	0.516
O=C(OCC(=O)N1CCCCC1)c1c[nH]c2ccccc12	-7.04
Cc1ccsc1C(=O)C1CCCN(Cc2cccc(OCCO)c2)C1 (stereo not shown)	-16.3
CN(C)c1ccc(/C=N/NC(=O)C2CC2c2ccccc2)cc1 (stereo not shown)	-74.9
CSc1ccc(C(=O)N2CCc3ccc(NC(=O)c4ccccn4)cc3C2)cc1	-4.13
Cc1ccc(/C=N/NC(=O)CN2CCN(Cc3ccccc3Cl)CC2)o1	-23.5
CCOc1ccc(OCCC(=O)N(CC)CC(=O)NCc2ccc(Cl)cc2)cc1	-60.5
CCN(CC)C(=O)COC(=O)c1ccc(O)cc1	7.43
CC1(C)CC2CC(C)(CN2S(=O)(=O)c2cccc(C(=O)OCC(=O)NC(N)=O)c2)C1 (stereo not shown)	-57.1
O=[N+]([O-])c1cccc(CN2CC=C(c3ccc(F)cc3)CC2)c1	-39.2

Structure (SMILES)	hERG current change (%, negative = inhibition) at 10uM [%]
Nc1c(Cl)cc(-c2csc(N3CCCC3c3nc4cc(Cl)c(Cl)cc4n3CCCO)n2)cc1Cl (stereo not shown)	-2.8
CC(=O)Nc1ccc(S(=O)(=O)N2c3ccccc3NC(=O)CC2C)c(Cl)c1 (stereo not shown)	11.9
O=C(COC(=O)c1ccccn1)Nc1ccccc1OC(F)F	6.71
Cc1ccc(SCc2nc(N)nc(Nc3ccccc3C)n2)cc1C	1.31
Cc1cccc(NC(=O)c2ccc(NCC3CCCO3)c([N+](=O)[O-])c2)n1 (stereo not shown)	14.2
CN1/C(=C\C=C\C2=[N+](C)c3ccc4ccccc4c3C2(C)C)C(C)(C)c2ccccc21.[O-][Cl+3]([O-])([O-])[O-]	-75.7
O=C(O)CCC(C(=O)O)n1c(O)c(C2=c3ccccc3=NC2=O)sc1=S (stereo not shown)	20.5
Cc1nn(-c2nc3ccccc3s2)c(N)c1Sc1ccc(F)cc1	7.4
OCCC1CN(Cc2cccn2-c2ccccn2)CCN1C1CCCCC1 (stereo not shown)	-57.1
Br.CCn1c(=N)n(Cc2ccccc2F)c2ccccc21	-37.5
COc1ccc(N(C(C)C(=O)N/N=C/c2cc(Br)c(C)o2)S(C)(=O)=O)cc1 (stereo not shown)	-54
CCCc1[nH]n(-c2ccc(F)cc2)c(=O)c1C=Nc1ccc(C)cc1	4.95
CC(=O)NC(NC(C)=O)c1cccc(OCc2ccccc2)c1	9.33
O=C(NCCCN1CCCC1)c1ccc(CS(=O)(=O)c2ccc(Br)cc2)o1	-16.7
CC(=O)NCCC(=O)N1CCCC(N(C)CCc2ccccc2)C1 (stereo not shown)	-26.7
O=C(CN1CCN(S(=O)(=O)c2ccc(Cl)cc2)CC1)Nc1ccc2c(c1)OCO2	-65
O=C(CSc1nnnn1-c1ccc(F)cc1)NCc1cccs1	-0.104
Cn1c(SCc2ccc(C#N)cc2)nnc1-c1ccncc1	-19.7
Cc1ccc(C2CC(=O)C(C=NCCN3CCN(C(=S)Nc4ccc(F)cc4)CC3)=C(O)C2)cc1 (stereo not shown)	-58.6
O=C(NCc1ccccc1)C1CC(=O)N(C2CCCCC2)C1 (stereo not shown)	17.8
CN(C)S(=O)(=O)c1cccc(COC(=O)Cc2c(F)cccc2Cl)c1	9.75
COc1cnc(-c2ccccc2)nc1OC	12.4

Structure (SMILES)	hERG current change (%, negative = inhibition) at 10uM [%]
O=C(Nc1ccc2snnc2c1)N1CCCCC1	11.9
Cc1ccc(CN2CCN(CC(=O)O)C2=O)cc1	41.5
CCSc1nnc([C@H](Cc2c[nH]c3ccccc23)NC(=O)OC(C)(C)C)o1	-21.5
Cc1cc(NC(=O)C23CC4CC(C2)CC(n2cnc([N+](=O)[O-])n2)(C4)C3)no1	-32.4
Cc1ccc(NC(=O)C(OC(=O)c2ccc(NC(N)=O)cc2)c2ccccc2)cc1Cl (stereo not shown)	-3.17
Cc1cccc(N2CCN(S(=O)(=O)c3c(C(=O)N4CCCCC4)c(C)n(C)c3C)CC2)c1C	-9.26
COCCCNC(=O)c1cc2c(-c3cccc(OC)c3)nn(C)c2s1	-5.59
CC(=O)COC(=O)C1CCN(S(=O)(=O)c2cc([N+](=O)[O-])ccc2Cl)CC1	-51.8
CC1CC(C(F)(F)F)n2ncc(C(=O)O)c2N1 (stereo not shown)	11.5
COc1ccc(CCNC(=O)c2cnc3ccccn3c2=O)cc1	-22.3
C/C(=N\NC(=O)c1ccccn1)c1ccc(Cl)cc1	5.74
CCOC(=O)c1c(C)n(C)c2ccc(O)c(CN3CCCCC3)c12	-55.5
S=C(Nc1ccc2nc(-c3ccccn3)c(-c3ccccn3)nc2c1)N1CCCCCC1	-15.6
CC(=O)Nc1ccc(-c2csc(Nc3ccc(S(N)(=O)=O)cc3)n2)cc1	-1.99
Cc1ccc(C(=O)N/C(=C/c2ccccc2F)C(=O)NCCCn2ccnc2)cc1	-40.5
CCOC(=O)CNC(=O)C1CCN(S(=O)(=O)c2ccc(-c3nn[nH]n3)cc2)CC1	8.58
CNC(C)C(=O)NC(C(=O)N1CCCC1C(=O)NNc1ccccc1)C(C)C.O=CO (stereo not shown)	5.01
CCCCCNC(=O)c1cccc(S(=O)(=O)N2CC3(C)CC2CC(C)(C)C3)c1 (stereo not shown)	-1.24
Cc1ccc(C#CC[N+]2(CC#Cc3ccc(C)cc3)CCCCC2)cc1.[Br-]	-106
O=C(N/C(=C/c1ccc([N+](=O)[O-])cc1)C(=O)N1CCOCC1)c1ccco1	-70.1
Cc1ccc(OCCN2CCN(c3nc(NCc4ccco4)c4ccccc4n3)CC2)cc1	-62.6
COc1cccc(OCC(O)CN2CCN(c3ccc(F)cc3)CC2)c1.Cl (stereo not shown)	-58.6

Structure (SMILES)	hERG current change (%, negative = inhibition) at 10uM [%]
COC(=O)c1ccc2c(=O)n(CCN3CCOCC3)c(SCC(=O)NCc3ccccc3)nc2c1	-46.1
COc1ccc(C(=O)C2CCCN(S(=O)(=O)N(C)C)C2)c(C)c1 (stereo not shown)	0.683
COC(=O)C1=CN(c2cc(C)cc(C)c2)C=C(C(=O)OC)C1c1ccc(OC)c(O)c1	10.9
Cc1ccc(C)c(NC(=O)CCNS(=O)(=O)c2ccc3[nH]c(=O)oc3c2)c1	11.4
CCN1CCC(NCCc2ccc(F)cc2)CC1	-0.893
COc1ccc(C(=O)CCC(=O)Nc2ccc(Cl)cc2)cc1	11.2
CCCCNC(=O)NS(=O)(=O)c1cnccc1Sc1ccc(Cl)cc1	12.1
CN=C1C=C/C(=N/N=c2\ccn(O)cc2C)C=C1C	-32.6
CN(Cc1ccccc1)C(=S)Nc1ccc2nc3n(c(=O)c2c1)CCCCC3	-78.1
COc1ccc(C(=O)NC(=S)N(CCC(C)C)c2c(N)n(Cc3ccccc3)c(=O)[nH]c2=O)cc1	-5.8
Cc1cccn2c(=O)c3cc(C#N)c(=NC(=O)c4ccco4)n(Cc4ccco4)c3nc12	-55.4
CCC(C)(C)c1ccc(OCCCC[n+]2cccc(C)c2C)c(C(C)(C)CC)c1.[Br-]	-75.8
COC(=O)c1cn(NC(=O)c2ccc([N+](=O)[O-])cc2Cl)c(=O)c2ccccc12	-5.68
CCOC(=O)C(C)Sc1nc2c(c(=O)[nH]c(=O)n2C)n1CCc1ccccc1 (stereo not shown)	-49.8
CC(=O)c1ccc(S(=O)(=O)NCCC(=O)OCC(=O)N2CCCC2=O)cc1	-7.6
O=C(O)CCC(=O)N1N=C(c2cccs2)CC1c1cccc([N+](=O)[O-])c1 (stereo not shown)	20
O=C(c1ccc2c(c1)OCO2)N1CCN(c2cccc(C(F)(F)F)c2)CC1	-53.8
O=C(CSc1nnc2ccc(-c3cccnc3)nn12)Nc1ccccc1F	-39.2
Cc1ccc(NC(=O)[C@@H]2CCCN2S(=O)(=O)c2ccccc2C(F)(F)F)cc1S(=O)(=O)N1CCOCC1	-21.4
